The source of these data is PubChem BioAssay (EPA / NIEHS).

Values joined by “and” are separate entries in the source; they are usually repeats but may differ in a detail not shown here. Equal entries are not always repeated. More than one record can exist for a structure, and the calls need not agree. Active and inactive are the calls of the source. Rule for the calls: active = hit-call score of the fitted dose curve at least 0.9, where 1 is the maximum; inactive = score below 0.9.

Assay [1] is described as follows: ATG_M_06_CIS: Attagene CIS-FACTORIAL HepG2 Assay for M06 Transcription Factor (Internal Marker) (AID 2282950). Conditions: HepG2 Attagene CIS-FACTORIAL M06 internal marker reporter; actives raise or lower the signal. Put shortly:
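Serves as a background control readout. Transfected HepG2 exposed to compounds for 24 h, then reporter transcripts quantified by fluorescent RT-PCR and capillary electrophoresis. Both directions fitted against DMSO baseline.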

Assay [2] has as its target Hypoxia-inducible factor 1-alpha (Homo sapiens) (UniProt Q16665). The experiment in a line: ATG_HIF1a_CIS: Attagene CIS-FACTORIAL HepG2 Assay for human Hypoxia Inducible Factor 1 (HIF1A) (AID 2282951). The conditions noted are these: HepG2 Attagene cis-factorial HIF1a reporter transcription; actives raise or lower the signal. The method, boiled down:
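Fluorescence intensity of capillary-separated, 6-FAM-labelled reporter amplicons gives mRNA induction in HepG2 cells carrying transfected cis-promoter reporter units; cells exposed 24 h, responses fitted up or down from DMSO.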

The target of assay [3] is Hepatocyte nuclear factor 6 (Homo sapiens) (UniProt Q9UBC0). The experiment in a line: ATG_HNF6_CIS: Attagene CIS-FACTORIAL HepG2 Assay for human Hepatocyte Nuclear Factor 6 (HNF6) (AID 2282952). Conditions: HepG2 Attagene cis-factorial HNF6 reporter transcription; actives raise or lower the signal. The method, boiled down:
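HepG2 cells transiently transfected with cis-element-driven multiplexed reporter units measuring endogenous transcription factor activity. After 24 h exposure, reporter mRNA quantified by RT-PCR, FAM-labelled fragments and capillary electrophoresis; bidirectional fitting versus DMSO.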

Assay [4] deals with Heat shock factor protein 1 (Homo sapiens) (UniProt Q00613). The experiment in a line: ATG_HSE_CIS: Attagene CIS-FACTORIAL HepG2 Assay for human Heat Shock Transcription Factor 1 (HSE) (AID 2282953). The conditions noted are these: HepG2 HSE cis-reporter, Attagene RNA transcription; actives raise or lower the signal. The method, boiled down: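 Endogenous transcription factor activity in transiently transfected HepG2, read as reporter mRNA by RT-PCR with fluorescent capillary electrophoresis after 24 h. Gain or loss of signal fitted versus DMSO baseline.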

Assay [5] is described as follows: ATG_MRE_CIS: Attagene CIS-FACTORIAL HepG2 Assay for human Metal Responsive Element (MRE) (AID 2282954). Conditions: HepG2 MRE cis-reporter transcription, Attagene multiplex; actives raise or lower the signal. The method, boiled down:
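HepG2 cells transiently transfected with cis-element-driven reporter units; mRNA measured 24 h after dosing. Reporter transcripts quantified by RT-PCR, FAM labelling, HpaI digestion and capillary electrophoresis; bidirectional fit versus DMSO.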

The nature of assay [6]: ATG_PBREM_CIS: Attagene CIS-FACTORIAL HepG2 Assay for human Phenobarbital-responsive Enhancer Module (PBREM) (AID 2282955). The conditions noted are these: HepG2 PBREM cis-reporter, Attagene multiplexed transcription; actives raise or lower the signal. Put shortly: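 Cells were transfected with cis-element reporter units and treated for 24 h, after which RNA was extracted and reporter transcripts measured by RT-PCR and capillary electrophoresis.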

Assay [7] has as its target Paired box protein Pax-6 (Homo sapiens) (UniProt P26367). The assay can be described thus: ATG_Pax6_CIS: Attagene CIS-FACTORIAL HepG2 Assay for human Paired Box 6 (PAX6) (AID 2282956). Conditions: HepG2 CIS-FACTORIAL PAX6 reporter transcription, RNA readout; actives raise or lower the signal. The method, boiled down: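 Transient MRTU transfection of HepG2 → compound exposure 24 h → TriZol RNA, oligo(dT) RT → PCR, 6-FAM primer extension, HpaI cut → capillary electrophoresis; activity fitted both directions against DMSO.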

Assay [8] in a line: ATG_PPRE_CIS: Attagene CIS-FACTORIAL HepG2 Assay for human Peroxisome Proliferator-activated Response Element (PPRE) (AID 2282958). Conditions: HepG2 PPRE cis-element reporter, Attagene transcription factor profiling; actives raise or lower the signal. Put shortly: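 In this cell-based multiplex, a PPRE cis element drives a reporter sequence in transiently transfected HepG2 cells. Following 24 h treatment, labeled cDNA amplicons are sized and quantified by capillary electrophoresis, with DMSO defining baseline.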

Assay [9] is described as follows: ATG_RORE_CIS: Attagene CIS-FACTORIAL HepG2 Assay for human RAR-related Orphan Receptor Element (RORE) (AID 2282959). The conditions noted are these: HepG2 Attagene cis-factorial RORE reporter, mRNA; actives raise or lower the signal. Put shortly: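 Endogenous factor activity at a cis response element is read as reporter transcript levels in HepG2 cells, 24 h post-dose. Transcripts are quantified by RT-PCR with capillary electrophoresis, and data fitted in both directions against DMSO.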

Assay [10] in a line: ATG_PXRE_CIS: Attagene CIS-FACTORIAL HepG2 Assay for human Pregnane X Receptor Element (PXRE) (AID 2282957). Conditions: HepG2 Attagene CIS-FACTORIAL PXRE reporter, mRNA; actives raise or lower the signal. The method, boiled down: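 HepG2 cells transiently transfected with cis-element-driven multiplexed reporter units; after 24 h chemical exposure, reporter mRNA measured by RT-PCR, 6-FAM labelling, HpaI digestion and capillary electrophoresis. Bidirectional fitting relative to DMSO.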

Chain of Paired box protein Pax-6 (Homo sapiens) (P26367 whole entry, looked up): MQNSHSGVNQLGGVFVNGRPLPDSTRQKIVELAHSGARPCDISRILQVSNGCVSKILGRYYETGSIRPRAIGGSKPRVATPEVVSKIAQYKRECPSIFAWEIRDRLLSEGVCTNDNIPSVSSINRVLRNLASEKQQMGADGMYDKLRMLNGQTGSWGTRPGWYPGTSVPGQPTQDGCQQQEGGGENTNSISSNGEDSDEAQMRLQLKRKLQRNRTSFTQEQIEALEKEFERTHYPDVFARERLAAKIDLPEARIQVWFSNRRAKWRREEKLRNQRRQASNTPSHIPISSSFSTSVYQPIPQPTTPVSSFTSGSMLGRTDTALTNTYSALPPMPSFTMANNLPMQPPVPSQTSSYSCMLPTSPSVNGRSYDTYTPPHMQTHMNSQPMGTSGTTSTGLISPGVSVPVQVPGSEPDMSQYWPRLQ
Chain of Hypoxia-inducible factor 1-alpha (Homo sapiens) (Q16665 whole entry, looked up): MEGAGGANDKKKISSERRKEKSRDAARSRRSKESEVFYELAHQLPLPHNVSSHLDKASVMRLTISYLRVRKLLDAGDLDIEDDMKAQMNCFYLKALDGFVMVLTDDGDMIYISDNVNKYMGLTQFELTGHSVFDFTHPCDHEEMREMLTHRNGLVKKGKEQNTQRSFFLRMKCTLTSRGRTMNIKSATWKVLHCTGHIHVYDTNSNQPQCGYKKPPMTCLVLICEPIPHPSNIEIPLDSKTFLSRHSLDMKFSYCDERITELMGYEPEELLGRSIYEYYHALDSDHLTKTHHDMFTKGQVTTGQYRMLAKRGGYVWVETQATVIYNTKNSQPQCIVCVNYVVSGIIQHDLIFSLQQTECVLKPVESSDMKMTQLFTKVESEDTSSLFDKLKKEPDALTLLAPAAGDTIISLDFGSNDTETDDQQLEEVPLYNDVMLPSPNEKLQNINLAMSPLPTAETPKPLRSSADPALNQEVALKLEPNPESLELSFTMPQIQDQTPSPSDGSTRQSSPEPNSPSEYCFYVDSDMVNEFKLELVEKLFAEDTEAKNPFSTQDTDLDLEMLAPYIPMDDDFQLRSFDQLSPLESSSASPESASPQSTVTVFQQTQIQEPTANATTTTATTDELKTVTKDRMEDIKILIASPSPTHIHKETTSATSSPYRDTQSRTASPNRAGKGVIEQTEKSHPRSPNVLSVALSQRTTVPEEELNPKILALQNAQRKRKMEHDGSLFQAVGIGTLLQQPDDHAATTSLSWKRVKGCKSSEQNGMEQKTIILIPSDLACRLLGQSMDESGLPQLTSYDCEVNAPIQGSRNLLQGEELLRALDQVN
Chain of Hepatocyte nuclear factor 6 (Homo sapiens) (Q9UBC0 whole entry, looked up, the tested form may be a part): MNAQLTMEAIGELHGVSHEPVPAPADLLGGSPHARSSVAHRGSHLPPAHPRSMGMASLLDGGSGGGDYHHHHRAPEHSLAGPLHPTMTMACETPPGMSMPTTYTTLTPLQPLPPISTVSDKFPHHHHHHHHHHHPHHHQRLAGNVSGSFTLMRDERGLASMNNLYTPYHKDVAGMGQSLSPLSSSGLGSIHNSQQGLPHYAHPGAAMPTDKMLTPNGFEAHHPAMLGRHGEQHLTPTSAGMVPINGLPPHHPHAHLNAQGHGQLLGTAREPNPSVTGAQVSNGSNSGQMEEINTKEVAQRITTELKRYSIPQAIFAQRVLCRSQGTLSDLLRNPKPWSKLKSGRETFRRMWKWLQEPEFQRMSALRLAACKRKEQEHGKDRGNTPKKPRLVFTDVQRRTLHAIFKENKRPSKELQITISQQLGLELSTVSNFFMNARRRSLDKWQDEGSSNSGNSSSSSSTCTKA
Chain of Heat shock factor protein 1 (Homo sapiens) (Q00613 whole entry, looked up): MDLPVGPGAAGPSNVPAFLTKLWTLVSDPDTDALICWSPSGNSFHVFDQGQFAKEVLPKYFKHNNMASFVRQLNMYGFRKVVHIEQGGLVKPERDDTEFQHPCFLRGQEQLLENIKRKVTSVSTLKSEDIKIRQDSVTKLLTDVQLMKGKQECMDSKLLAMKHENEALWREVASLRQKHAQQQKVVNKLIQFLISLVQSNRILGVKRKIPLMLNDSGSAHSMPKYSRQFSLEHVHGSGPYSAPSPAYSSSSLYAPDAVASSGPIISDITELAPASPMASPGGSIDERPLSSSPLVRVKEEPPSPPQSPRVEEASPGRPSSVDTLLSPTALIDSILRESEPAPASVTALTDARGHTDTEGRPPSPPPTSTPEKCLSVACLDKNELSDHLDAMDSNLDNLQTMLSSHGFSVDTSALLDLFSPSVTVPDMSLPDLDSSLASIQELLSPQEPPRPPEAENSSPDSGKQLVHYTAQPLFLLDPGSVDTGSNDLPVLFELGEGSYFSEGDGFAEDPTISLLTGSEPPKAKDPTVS

Regarding `CCOC(=O)Nc1cccc(OC(=O)Nc2ccccc2)c1`, the result in [1], in [2], in assay [3], in assay [4], in assay [5] and in assay [6] was inactive. Besides, the result in assay [7], in assay [8] and in [9] was inactive.

As to `CCCCCCCCCl`, the result in [1], in assay [2], in [3], in assay [4], in assay [5] and in assay [7] was inactive. In addition, the result in assay [10] was inactive.

As for `CCN1CCC2(CC1)COc1cc3c(cc12)N(C(=O)c1ccc(-c2ccc(-c4nnc(C)o4)cc2C)cc1)CC3`, the call in assay [1], in assay [2], in [3], in assay [4], in assay [5] and in [6] was inactive. In addition, the result in [7], in assay [10], in assay [8] and in [9] was inactive.

With `Cc1ccc(N)cc1Cl`, the result in assay [1], in [2], in assay [3], in assay [4], in assay [5] and in [6] was inactive. Besides, the compound was classed as inactive in assay [7], in assay [10] and in [9].

For the compound `COP(=S)(OC)Oc1ccc(S(=O)(=O)N(C)C)cc1`, the compound was called inactive in [1], in assay [2], in assay [3], in [4], in [6] and in [7]. In addition, in assay [9], the compound was classed as inactive. The figures for the AC50 in assay [5] and in assay [10] were 69 µM (active) and 26.8 µM (active), respectively.

As for `Nc1ccc(N=Nc2ccc(-c3ccc(N=Nc4c(S(=O)(=O)O)cc5cc(S(=O)(=O)O)c(N=Nc6ccccc6)c(O)c5c4N)cc3)cc2)c(N)c1`, the outcome in [1], in [2], in assay [3], in assay [4], in [5] and in assay [6] was inactive. Moreover, the outcome in assay [7], in [10] and in assay [9] was inactive.

As to `CC(C)(C)CC(C)(C)c1ccc(O)cc1`, the compound was called inactive in [1], in [2], in assay [3], in assay [4], in [5] and in assay [7]. In addition, the compound was called inactive in [9]. Further, the AC50 is 0.932 nM (active) and 20.1 µM (active) in assay [2]; 3.34 µM (active) [middle of 4 runs] in [10].

`ClCc1cccnc1`: the outcome in [1], in assay [2], in [3], in assay [4], in assay [6] and in [10] was inactive. Besides, in [9], the result was inactive. Further, the AC50 was 45.9 µM (active) in assay [5] and 75.4 µM (active) in assay [7].

Turning to `O=C(Cc1ccccc1)c1ccccc1`, the call in [1], in [2], in assay [3], in assay [4], in assay [5] and in assay [6] was inactive. For the same compound, the call in [7] and in [9] was inactive. In assay [10], the AC50 was 27.2 µM (active).

On to `ClCc1ccccn1`, for which the result in assay [1], in assay [2], in assay [3], in assay [4], in assay [5] and in assay [6] was inactive. For the same compound, the call in assay [7], in [10], in assay [8] and in [9] was inactive.

For the compound `Cl/C=C\C[N+]12CN3CN(CN(C3)C1)C2`, the compound was classed as inactive in [1], in assay [2], in [3], in [5], in assay [6] and in [7]. In assay [9], the result was inactive. Also, the half-maximal activity concentration (AC50) was 158 µM (active) in assay [4] and 45.2 µM (active) in [10].

On to `C=CC#N`, for which the compound was classed as inactive in assay [1], in assay [2], in [3], in assay [4], in assay [5] and in assay [6]. Also, the call in assay [7] and in assay [9] was inactive.

For `ClC1(Cl)C2(Cl)C3(Cl)C4(Cl)C(Cl)(Cl)C5(Cl)C3(Cl)C1(Cl)C5(Cl)C24Cl` (stereo unspecified), the outcome in assay [1], in [2], in assay [3], in assay [4], in assay [5] and in assay [7] was inactive. In [10], the AC50 was 0.365 µM (active).

As for `NC(=O)O`, the compound was classed as inactive in assay [1], in assay [2], in [3], in [4], in [5] and in assay [6]. Further, the call in [7] and in [10] was inactive.

For `Cc1cc(Cl)ccc1O[C@H](C)C(=O)O`, the call in [1], in [2], in assay [3], in assay [4], in assay [5] and in assay [6] was inactive. Moreover, the compound was called inactive in assay [7], in assay [10] and in [9].

`CC(=O)[O][Hg][c]1ccccc1`: the outcome in assay [1], in assay [2], in [3], in [4], in assay [6] and in [7] was inactive. Moreover, in assay [8], the compound was classed as inactive. The AC50 in assay [5] is 5.86 µM (active); in assay [9], 3.71 µM (active).

Regarding `COP(=S)(OC)Oc1ccc(Sc2ccc(OP(=S)(OC)OC)cc2)cc1`, the outcome in assay [1], in assay [3] and in [8] was inactive. Besides, the AC50 in [2] was 39.3 µM (active); in assay [4] it was 27 µM (active); in assay [5] it was 57.7 µM (active); in [6] it was 8.08 µM (active); in assay [7], 49.2 µM (active); in [10], 2.83 µM (active). Moreover, the AC50 in [9] was 37.2 µM (active).

As for `C(=NC1CCCCC1)=NC1CCCCC1`, the compound was called inactive in [1], in [2], in assay [3], in assay [4], in [7] and in assay [10]. For the same compound, the AC50 in assay [5] is 33.4 µM (active); in assay [6], 8.4 µM (active); in assay [9], 2.33 µM (active).

For `CCN(CC)C(=O)Cl`, the call in assay [1], in assay [2], in assay [3], in assay [4], in assay [5] and in assay [6] was inactive. The call in assay [7], in [10], in [8] and in assay [9] was inactive.

Regarding `CC1(C)CCC(Cc2ccc(Cl)cc2)C1(O)Cn1cncn1` (stereo unspecified), the call in assay [1], in assay [2], in [3], in assay [4], in assay [5] and in [7] was inactive. For the same compound, the result in assay [8] and in [9] was inactive. The AC50 in assay [6] is 24.2 µM (active).

As to `CN(C)N=O`, the result in assay [1], in assay [2], in assay [3], in [4], in [5] and in assay [6] was inactive. Also, the compound was classed as inactive in assay [7] and in assay [9]. Besides, the AC50 in assay [10] is 100 µM (active) and 55.8 µM (active).

For the compound `COP(=S)(OC)Oc1cc(Cl)c(Cl)cc1Cl`, the compound was called inactive in assay [1], in [2], in [3], in assay [4], in assay [5] and in assay [6]. The result in [7] was inactive.

For the compound `C1CCC(NC2CCCCC2)CC1`, the outcome in assay [1], in assay [2], in assay [3], in [4], in [5] and in assay [6] was inactive. Besides, the compound was classed as inactive in [7] and in assay [9].

Take `CC1(C)Cc2cccc(O)c2O1`: the call in assay [1], in assay [2], in [3], in assay [4], in assay [5] and in assay [6] was inactive. In addition, the outcome in [7] and in assay [9] was inactive. For the same compound, in assay [10], the AC50 was 7.98 µM (active).

Consider `O=CC=O`, for which the outcome in assay [1], in assay [2], in [3], in assay [4], in assay [5] and in assay [6] was inactive. For the same compound, the compound was classed as inactive in assay [7], in [8] and in assay [9]. The AC50 in [10] was 4.55 µM (active).

The AC50 is the concentration giving half of the maximal activity seen.
